Data: PubChem BioAssay (NCI)
Compounds without any hit were thinned out: in the full panel of roughly 83,000, 20% have a hit.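 In brief: 96-well plates, 48 h treatment, single concentration, percent growth endpoint.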 A number with no mark means an inactive call. Calls of active or inactive are those of the source. Rule for the calls: active = growth percent below 10; inactive = the rest.

Tests used:
Experiment in all cases: NCI-60 one-dose screen, 48 h (100 = growth as untreated, 0 = no growth, -100 = all killed)
Details in all cases: 10 µM unless noted
[1] = test system: SR leukemia
[2] = test system: RPMI-8226 leukemia
[3] = test system: OVCAR-8 ovarian
[4] = test system: OVCAR-5 ovarian
[5] = test system: OVCAR-4 ovarian
[6] = test system: SK-OV-3 ovarian
[7] = test system: IGROV1 ovarian
[8] = test system: OVCAR-3 ovarian
[9] = test system: HS 578T breast
[10] = test system: NCI/ADR-RES ovarian
[11] = test system: T-47D breast
[12] = test system: BT-549 breast
[13] = test system: MDA-MB-435 melanoma
[14] = test system: SW-620 colon
[15] = test system: MCF7 breast
[16] = test system: HCT-116 colon
[17] = test system: HCC-2998 colon
[18] = test system: KM12 colon

SMILES	growth [1]	growth [2]	growth [3]	growth [4]	growth [5]	growth [6]	growth [7]	growth [8]	growth [9]	growth [10]	growth [11]	growth [12]	growth [13]	growth [14]	growth [15]	growth [16]	growth [17]	growth [18]
COc1cc2c(c(OC)c1OC)CCC(c1cccc(C(=O)Nc3ccc(Br)cc3)c1)O2 (stereo unspecified)	27.7%	40.5%	71.8%	68.4%	63.8%	72.7%	61.2%	78.8%	78.5%	63.9%	28.9%	69%	81.9%	88.7%	67.1%	60.6%	71.5%	65.2%
Cc1cc(C)c2c(c1)N(C)c1ncnc(-n3c(C)nc4cc(C)ccc43)c1CC2C (stereo unspecified)	11.3%	35%	71.6%	91.2%	58.1%	31.5%	47.5%	21.5%	40.9%	7.15% (active)	48.9%	59.2%	2.51% (active)	19.6%	18.7%	17.4%	76.1%	38.7%
Cc1cc(=O)n(C(=S)Nc2ccc(Cl)cc2)c2cc(O)ccc12	108%	113%	101%	101%	92.5%	79.1%	102%	100%	109%	103%	85.4%	119%	105%	110%	98.7%	96%	100%	102%
COCCn1cc(-c2nc(-c3cc4cccnc4n3C)cs2)c2ccccc21	10.1%	55.7%	39%	49%	25.1%	58.7%	43.7%	31.5%	61.5%	13.3%	-36.7% (active)	24.9%	6.84% (active)	28.9%	6.6% (active)	23.5%	57.8%	4.96% (active)
C#Cc1cccc(Nc2ncnc3cc(NC(=O)CCl)ccc23)c1	-37.5% (active)	-43.7% (active)	-11.7% (active)	-91% (active)	-60.1% (active)	-0.177% (active)	-56.6% (active)	-88.7% (active)	-2.33% (active)	-28.6% (active)	-52.7% (active)	-76.7% (active)	-70.8% (active)	-61.6% (active)	-50.4% (active)	-76.3% (active)	-88.3% (active)	-74.3% (active)
CC12OC(CC(O)C1O)n1c3ccccc3c3c4c(c5c6ccccc6n2c5c31)C(=O)N(CCN1CCCC1)C4=O (stereo unspecified)	2.44% (active)	1.17% (active)	26.3%	41.4%	27.9%	10.4%	13.9%	25.7%	41.1%	46.4%	21.9%	52.9%	30.4%	13.9%	2.15% (active)	13.4%	13.3%	27.9%
Cc1nc2ccccc2c(/C=C/c2ccc(F)cc2)c1C(=O)/C=C/c1ccccc1	8.92% (active)	1.46% (active)	2.09% (active)	-22% (active)	36.4%	56%	13.6%	-15.4% (active)	22.4%	2.57% (active)	10.9%	30.7%	-9.7% (active)	-1.98% (active)	11.4%	-69.9% (active)	22%	11.9%
Cc1nn(C)c2ncnc(N/N=C/c3cccc(O)c3O)c12	7.79% (active)	-8.14% (active)	18.2%	41.8%	22%	9.76% (active)	15.4%	25.5%	52.3%	11.9%	19%	30.8%	24.4%	26.7%	15%	18%	38.2%	21.5%
O=[N+]([O-])c1ccccc1Nc1ccc2ccccc2c1	88.1%	82.7%	88.6%	113%	88%	84.7%	87%	96.3%	72.5%	105%	91.1%	84.8%	99%	83.8%	74.9%	82.9%	105%	99.4%
CN1C(=O)N2CN3CCCN(C3)CN3C(=S)NC1C23 (stereo unspecified)	97.4%	93.6%	101%	109%	102%	93.3%	104%	107%	101%	109%	105%	117%	106%	101%	95.4%	106%	103%	104%
O=S(Nc1ccccc1)c1ccc(Cl)cc1 (stereo unspecified)	78.8%	99.3%	100%	109%	95.5%	109%	105%	112%	84.6%	106%	90.7%	110%	90.4%	86.8%	101%	92.1%	95.4%	109%
O=C(/C=C/C12c3ccccc3C(c3ccccc31)C1C(=O)NC(=O)C12)c1ccc(Cl)cc1Cl (stereo unspecified)	2.74% (active)	-22.3% (active)	11.1%	37.6%	42.9%	49.9%	23.4%	-29.3% (active)	30.5%	5.85% (active)	9.41% (active)	14.6%	-0.0298% (active)	5.09% (active)	6.75% (active)	2.09% (active)	68.2%	17.4%
Cc1c(C(C)(C)O)cn2ncnc(Oc3ccc(NC(=O)Nc4ccc(Cl)c(C(F)(F)F)c4)c(F)c3)c12	8.9% (active)	49.9%	70.7%	134%	37.5%	95.6%	57.3%	47.6%	80.9%	68%	40.6%	72.4%	58%	85%	32.4%	38.7%	125%	43.6%
CCN1C(=O)N(c2ccccc2)C2NC(=S)N(/N=C/C=C/c3ccccc3OC)C21 (stereo unspecified)	17.4%	14.7%	9.48% (active)	27.8%	45.5%	31.6%	3.96% (active)	4.35% (active)	20.2%	6.95% (active)	42.3%	20.4%	-27.5% (active)	22.2%	7.64% (active)	9.02% (active)	14.8%	11.3%
CC(C)CCC[C@@H](C)[C@H]1CC[C@H]2[C@@H]3CC=C4c5sc(Nc6cc(C(F)(F)F)cc(C(F)(F)F)c6)nc5CC[C@]4(C)[C@H]3CC[C@]12C	106%	106%	89.2%	106%	100%	89.2%	97.7%	102%	102%	102%	95.7%	98.9%	104%	100%	107%	99.3%	101%	102%
COc1cc(/C=C/C(=O)N2CCN(C(=O)c3cc(OC)c(OC)c(OC)c3)CC2)ccc1OCCCOc1cc2c(cc1OC)C(=O)N1CCC[C@H]1C=N2	-15.4% (active)	15.2%	14.1%	8.34% (active)	16%	20.3%	-57.9% (active)	-11.9% (active)	-2.23% (active)	78.6%	7.16% (active)	-55.9% (active)	-66.4% (active)	4.48% (active)	7.86% (active)	7.83% (active)	-39% (active)	-19.5% (active)
CCN(CC)CCOc1ccc(/C(=C(\C)Cc2ccc(OC)cc2)c2ccc(OC(=O)NCc3ccccc3)cc2)cc1	-53% (active)	3.04% (active)	68.7%	81.9%	58%	91.2%	77.5%	76.1%	63.2%	78.7%	40.6%	77.4%	40.7%	57.6%	20.6%	25.3%	70.6%	63.4%
